Whole data set: some 33,000 sequences, median “E-score (-0.5 to 0.5)” near -0.036, cut for the highest 2% near 0.37. This excerpt belongs to a sample that is enriched for the highest values.
molecular target: T1, Yer064c (UniProt P40041); experiment: PBM E-score (8-mer binding enrichment) (E-score (-0.5 to 0.5)); higher = stronger / more preferred TF binding; conditions: protein concentration: 200 nM; construct: GST-full length
T1 sequence: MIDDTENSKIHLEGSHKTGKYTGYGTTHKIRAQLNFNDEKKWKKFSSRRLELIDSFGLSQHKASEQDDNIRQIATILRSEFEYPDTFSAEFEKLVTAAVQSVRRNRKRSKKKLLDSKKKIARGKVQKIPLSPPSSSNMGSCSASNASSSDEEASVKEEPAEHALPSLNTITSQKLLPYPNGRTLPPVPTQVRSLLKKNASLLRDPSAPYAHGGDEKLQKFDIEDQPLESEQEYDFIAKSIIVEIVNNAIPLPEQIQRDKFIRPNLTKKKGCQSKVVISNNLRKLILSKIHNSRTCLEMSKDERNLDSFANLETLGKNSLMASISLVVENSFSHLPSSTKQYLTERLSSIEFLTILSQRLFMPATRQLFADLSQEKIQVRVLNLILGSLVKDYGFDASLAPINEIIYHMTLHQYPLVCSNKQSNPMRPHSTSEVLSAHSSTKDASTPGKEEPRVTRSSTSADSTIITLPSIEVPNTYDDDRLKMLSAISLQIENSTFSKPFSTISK
In short: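 Masliner-normalised scans of fluorescent anti-GST signal were the basis for scoring. That signal came from GST-tagged yeast transcription factors applied at about 100-200 nM to double-stranded universal all-10-mer Agilent arrays on fresh or once-stripped slides. Each ungapped eight-base word, pooled with its reverse complement, received an E-score from the Universal PBM Analysis Suite.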

Sequence	PBM E-score
CCATCCTA	0.0627
ATAGGACG	-0.178
GAGTCGGC	0.412
AGTCTTGG	0.315
AAGTGATC	0.103
GACTCCTA	0.443
GCGTAGAC	-0.0194
AGAGTCCA	0.262
CTGACTAA	0.48
ATTCACTC	0.0742
ATGGGGCG	-0.111
ACGGGCCT	-0.363
GAAACTAC	0.00139
CACTATTA	0.0522
TACAGTGA	0.211
AAAAACCC	-0.204
GTTAATAA	0.117
GACTAAGA	0.444
ATAAAGAC	0.196
GATTCGAA	0.207
GCGATTGA	0.145
GAAGTGCC	-0.336
CGAGACGA	-0.0652
CATTAGTC	0.421
CCTCATCG	-0.207

Sequence	PBM E-score
ATTTAGGG	-0.0441
CAGTCAAG	0.267
GGACGTCA	-0.0394
GACCCTGC	-0.262
ATTCATTA	0.21
AGAGAACT	-0.0782
AAAGTCAG	0.323
CTACAGAC	-0.184
GTGATTAA	0.452
GGTGAGCA	-0.00163
CGTTAGAC	-0.00028
CTTTCAAA	0.0256
AAGTGACG	0.0587
AGTCAACG	0.443
AGAGTCAA	0.436
ATTGAATG	0.167
ACTCTCAC	0.173
TAGTCGCA	0.412
ACTCACGA	0.388
ACAATGCT	-0.0617
ATCAGTCG	0.296
CATCACGA	0.132
CGTGCACG	0.0709
CGATAGCC	-0.0746
AAGGTACG	-0.094

Sequence	PBM E-score
ACATAGTC	0.386
ACATCCCT	-0.0971
TACTCGCA	0.211
AGTCTTAT	0.383
AAATGATA	0.104
ACGACTAC	0.415
GGTCAAGA	-0.0401
AATCCGGG	-0.239
AAGGCTGT	-0.161
CGCACATC	0.00301
AAGGCATA	-0.129
GATTCAGC	0.258
ACTAACAC	0.315
AACTCCAT	0.0309
GTCAATTA	0.123
GATGAATA	0.176
GCTGATTA	0.392
CGCGTCTA	-0.228
GTTCTATA	-0.0345
CACAGTCC	0.132
AACTCCTC	-0.169
CTGTCACA	0.16
CACTCTAC	0.0903
GGACTCAA	0.409
ATGAAATA	-0.0533

Sequence	PBM E-score
CATGAGAC	0.322
AGAGAACA	-0.0209
GGTCGCTA	-0.197
ATCAATCA	0.381
ACCTCGGC	-0.153
CAGTCGCA	0.15
AATGACAG	-0.045
GCAAAGCC	-0.263
ACGGCCTC	-0.163
CACTCAAC	0.0472
AGTGATTC	0.405
AGCGGATG	-0.0548
CACGACGC	-0.163
AATTCCCC	-0.128
TAGGACTA	0.357
GAACTCAA	0.145
AACACCAT	-0.0344
ATAGTCAT	0.489
CCGGGTGA	0.176
GTCATCGA	0.389
ATTCAGAA	0.139
AGAAACAG	-0.164
CGAATCAC	0.4
GCAATGCC	-0.31
GACGGCCC	-0.375

Sequence	PBM E-score
ATCAACTA	0.23
ATGTAGTC	0.382
ATGACTTG	0.435
GCGGACCA	-0.0691
CAGTCTTA	0.278
ACTCACCT	0.338
CACTCAGA	0.0961
GCTTCGAC	-0.126
CGCTGCTA	-0.211
AATGAATT	0.0966
AAGTCTCC	0.107
CGGACTGA	0.178
CGATCATA	0.0235
CCTGACAC	0.023
CGATTACA	0.101
CAATCAGC	0.317
AGATAGTC	0.403
AACGTATT	-0.12
ACTGACCC	0.0295
AGTTAGCC	0.127
TCTCCCCA	-0.153
AGTCAGAC	0.436
ACAAGACT	0.37
AATAGTCC	0.241
AGCCTAGC	-0.166

Sequence	PBM E-score
AGATAGTA	0.177
ATCCATCC	0.0305
CTTACTCA	0.373
AGTCATAT	0.484
CTGAATCC	0.235
AGAATCAG	0.325
ACATGACT	0.48
ACCAAGAG	-0.00272
AGCTAGAT	-0.12
GTAGCCAA	-0.0169
CCGAATCC	-0.186
AAGGGAGA	0.039
CAATCCGG	-0.0586
AAATCAGC	0.227
AATCAGCC	0.355
CGGCTGAA	0.0435
AGTCACAA	0.46
GCATCATA	0.0926
CAGAGGGA	-0.199
GTAAGTCA	0.448
CGGTAGGC	-0.178
CAATGCAC	0.0625
CTCGATTA	0.186
AACCCCAG	-0.047
GGCCGGAA	-0.146

Sequence	PBM E-score
ATTCGTGG	0.186
ATGGGCTG	-0.0763
CTCAAGGC	0.104
AGACTCCC	0.32
AAGAGCCC	-0.196
GACTATCA	0.394
CCCAAGCC	-0.171
CCCCGTAA	-0.0314
AGTCGCTC	0.382
CGTCGCTC	-0.159
GTGTTCAA	0.0916
AGGACTCG	0.306
GCTCATTA	-0.044
GCTCACCC	-0.0459
AAAAGTCT	0.0759
ACGGAGCG	-0.0547
TCGAGTCA	0.471
AAAAGGAT	-0.0899
ATCAGGAA	0.00077
CTGGAGTC	0.39
ATTTAGTA	0.253
CCCAGTCA	0.316

From the supplement of paper PMC3334620
